# Source: PubChem (several laboratories)
# Most compounds without a hit are left out; they make up all but 2.9% or so of the library.
# ERa SRC1 inh – blocks coactivator binding to human estrogen receptor alpha; P03372; TR-FRET ER-alpha LBD / SRC-1 peptide, estradiol-bound; inhibition, % at 25.6 µM; 86,000 tested, 1.7% active; AID 629; in the data active means inhibition above about 50%;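 further: 0% = receptor plus peptide control and 100% = peptide only without receptor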
# ERb SRC1 inh – ER-beta (human) coactivator binding inhibition; AID 633; 86,000 tested, 1.3% active; TR-FRET ER-beta LBD / SRC1-Cy5 peptide binding; receptor agonist-loaded with 1 µM estradiol; inhibition, % at 25.6 µM;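 active means compounds whose percent inhibition of the receptor-coactivator binding signal exceeds about 50% in the single-dose screen, limit read from the data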;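 further: 0% = receptor plus peptide wells without compound and 100% = peptide-only wells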
# Target sequence (Q92731 whole entry, looked up, the tested form may be a part): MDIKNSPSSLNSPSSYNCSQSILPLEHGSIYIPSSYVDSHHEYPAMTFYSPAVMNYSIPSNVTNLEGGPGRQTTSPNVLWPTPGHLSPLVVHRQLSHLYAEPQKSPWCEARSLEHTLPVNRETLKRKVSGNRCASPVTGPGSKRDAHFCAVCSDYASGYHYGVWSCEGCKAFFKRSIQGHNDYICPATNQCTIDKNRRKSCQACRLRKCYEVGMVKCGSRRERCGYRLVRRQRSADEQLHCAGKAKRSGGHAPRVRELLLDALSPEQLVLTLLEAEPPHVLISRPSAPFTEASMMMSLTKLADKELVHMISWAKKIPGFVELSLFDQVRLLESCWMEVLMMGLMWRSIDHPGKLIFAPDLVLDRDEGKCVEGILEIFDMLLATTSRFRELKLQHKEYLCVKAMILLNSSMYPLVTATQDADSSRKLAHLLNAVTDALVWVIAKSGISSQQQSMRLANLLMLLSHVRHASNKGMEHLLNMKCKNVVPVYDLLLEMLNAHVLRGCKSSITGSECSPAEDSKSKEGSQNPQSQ
# Candida biofilm – kills Candida albicans biofilms. C. albicans biofilm + clotrimazole, Alamar Blue. inhibition, % at 6 µM. 85,000 tested, 0.14% active. AID 834;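 active means inhibition above 20%; inactive means inhibition below 20%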;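 further: preformed 24 hr biofilms exposed to compound for 48 hr; 0% = biofilm without compound and 100% = blank killed by clotrimazole plus chlorhexidine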
# ERa SRC1 pot – ER-alpha (human) coactivator binding potentiation; AID 639; coactivator binding (% of control), % at 25.6 µM; P03372; 86,000 tested, 1.3% active; TR-FRET ERalpha-LBD/SRC-Cy5 coactivator binding, 2 h; 100 = basal binding, no effect; in the data active means activity above about 200%;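 further: binding measured in presence of low estradiol as agonist stimulus; 0% = peptide alone without receptor and 100% = receptor with peptide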
# F-actin modifier – alters cytoskeleton assembly in HUVEC cells | HUVEC TNFa F-actin phalloidin imaging, high content | inhibition, % at 2 µM | 91,000 tested, 0.18% active | AID 836;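 active means inhibition above the batch mean plus 3 SD and confirmed as a hit by visual image inspection, cut at about 30% in these data, passing the limit was not always enough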
# E-sel TNF inh – TNF alpha driven E-selectin expression inhibition. AID 1246. 120,000 tested, 0.71% active. inhibition, % at 2 µM. HUVEC TNFa-induced E-selectin immunofluorescence, high content;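 active means inhibition above the batch mean plus 3 SD, and confirmed as a hit on visual image review, cut at about 43% in these data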;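 further: 0% = TNF-stimulated DMSO wells and 100% = unstimulated control wells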
# * marks the source's active call; other numbers are inactive results; . = no result shown; [ ] = dose if it differs, or a comment.
SMILES,ERa SRC1 inh,ERb SRC1 inh,Candida biofilm,ERa SRC1 pot,F-actin modifier,E-sel TNF inh
CCC1CCC(C(=O)NC(C(=O)NCCCN2CCCCC2C)C(C)C)CC1 (stereo not given),.,.,.,.,.,-22.5
CCC(SCC(=O)OC)C(=O)Nc1nnc(C(C)C)s1 (stereo not given),8.1,-1.2,8.3,101.8,18.7,67.3*
O=C(CCN1C(=O)c2ccccc2C1=O)Nc1ccc(-c2nc3ccccc3o2)cc1,17.5,23.2,7.5,93.8,-9.4,7.6
COc1cccc(-n2nnc3c(=O)n(Cc4cccc(F)c4)cnc32)c1,19.4,17.2,5.6,268.6*,18.8,-14.4
CSc1nc(NCc2ccco2)c2sc3nc(C(C)C)c4c(c3c2n1)CC(C)(C)OC4,.,.,.,.,30.1,.
CCOC(=O)c1cc(OC(=O)c2ccccc2OC)n(-c2ccccc2)n1,74.3*[fluorescence artefact?],19.7,7.1,30.6,9.7,-2.2
C/C(N)=C(/C#N)C(=O)CSc1nnc(-c2ccc3c(c2)OCO3)o1,.,.,.,.,5.6,-31.0
COc1ccc(C2=NNC(c3cccs3)=Nc3ccc(OC)cc32)cc1,-8.9,-5.9,1.5,96.4,-15.7,74.3*
COC(=O)c1c(S(C)(=O)=O)nc(-c2ccccc2)[nH]c1=O,.,.,.,.,.,6.4
CCN(CCNC(=O)C1CCN(c2nnc(-n3cccc3)s2)CC1)c1ccccc1,.,.,.,.,.,10.4
O=c1[nH][nH]cc1C=Nc1ccc(Cl)cc1,.,.,.,.,.,97.2*
CCCCc1ccc(-n2c(Cc3cccs3)n[nH]c2=S)cc1,.,.,.,.,.,-37.4
c1ccc(Nc2nc3ccccc3n3cnnc23)cc1,-0.3,-10.5,0.9,100.1,.,87.2*
Cc1cc(C(=O)CN2C(=O)NC(c3ccccc3)(c3ccccc3)C2=O)c(C)n1Cc1ccco1,-0.5,8.3,6.8,107.2,26.9,74.5*
O=C(CCCn1c(=S)[nH]c2cc3c(cc2c1=O)OCO3)N1CCc2ccccc2C1,20.3,50.7*,-0.1,124.5,6.9,-11.2
COc1ccc(-c2cc(C(=O)Nc3cc(C)n(Cc4ccc(Cl)cc4)n3)no2)cc1OC,23.9,3.5,6.7,136.2,23.6,.
CCCC1=C(C(=O)OCC)C(c2cc(Cl)cc(OC)c2OCC(=O)OCC)NC(=O)N1 (stereo not given),25.2,-6.3,4.9,105.7,7.6,4.3
CCOC(=O)N1CCC(NC(=O)Cn2ncn3c(cc4sc(CC)cc43)c2=O)CC1,43.6,57.5*[fluorescence artefact?],-3.3,111.9,.,.
O=C(CSc1nc2ncc(Cl)cc2[nH]1)N(Cc1ccccc1)C1CCS(=O)(=O)C1 (stereo not given),.,.,.,.,.,-31.2
O=C(c1ccccc1)N1CCc2ccccc21,6.9,-1.6,2.5,89.5,12.9,14.0
NS(=O)(=O)c1ccc(CCNC2CC(=O)N(CCc3ccccc3)C2=O)cc1 (stereo not given),-1.9,65.5*,.,107.3,-43.7,12.3
O=C1c2ccccc2-c2onc3ccc(Oc4ccccc4)c1c23,76.3*[fluorescence artefact?],41.2,4.9,59.8,-12.0,8.0
CCCSc1cc(=O)n(-c2ccc(F)cc2)nc1C(=O)OCC,.,.,.,.,.,-23.8
Cc1nc(SCC(=O)Nn2c(-c3ccccc3)nc3ccccc3c2=O)n[nH]1,-3.3,3.0,5.4,103.4,-6.9,24.6
COc1ccc(Nc2nc3ccccc3s2)cc1,.,.,.,.,.,-16.9
SMILES,ERa SRC1 inh,ERb SRC1 inh,Candida biofilm,ERa SRC1 pot,F-actin modifier,E-sel TNF inh
Cc1cc(C(=O)CSc2nnc(N)s2)c(C)n1Cc1cccs1,.,.,.,.,.,-0.1
COc1cccc(/C=C2\N=C(c3c(-c4ccccc4)noc3C)OC2=O)c1OC,67.7*,38.8,12.8,86.9,0.3,-1.5
CCOc1ccc(C2=NNC(c3cccs3)=Nc3ccc(OC)cc32)cc1OCC,-10.5,-5.5,6.1,92.3,-20.1,-2.0
CCn1c2ccccc2c2nnc(SCc3cc(=O)n4ccsc4n3)nc21,1.1,29.6,1.6,122.8,.,.
c1nc(NCCN2CCOCC2)c2sc3nc(N4CCOCC4)c4c(c3c2n1)CCC4,-5.9,4.8,5.3,88.4,.,65.5*
Cc1ccc(-c2noc(CSc3ccccc3)n2)cc1,6.2,4.9,2.5,96.5,-0.6,-4.0
Cc1nn(-c2ccccc2)c(Cl)c1C(=O)Nc1nnc(C2CCCCC2)s1,8.9,-2.1,6.0,86.4,7.7,3.0
CN1C(=O)COc2ccc(C(=O)c3oc4ccccc4c3-c3cnc4c(c3)COc3ccccc3-4)cc21,15.7,21.1,4.4,317.4*[fluorescence artefact?],-6.5,-7.5
COC(=O)c1sc2cc(C(F)(F)F)cnc2c1-c1cccnc1,.,.,.,.,1.6,18.7
COC(=O)c1sccc1NC(=S)N1CCN(c2ccccc2F)CC1,.,.,.,.,.,1.6
CC1CCN(S(=O)(=O)c2ccc(NC(=O)CSc3nnnn3C)cc2)CC1,.,.,.,.,-4.0,-20.9
CC(=O)N1CCc2cc(Br)cc(S(=O)(=O)NCCCN3CCC(C)CC3)c21,-6.4,-3.5,10.7,125.6,2.0,1.3
Cc1ccc(-c2nn3c(-c4ccco4)nnc3c3ccccc23)cc1S(=O)(=O)NCC1CCCO1 (stereo not given),55.4*[fluorescence artefact?],29.6,4.2,218.3*,.,.
O=C(NCc1ccco1)c1ccc(Cn2c(=O)c3ccccc3n(Cc3cccc(Cl)c3)c2=O)cc1,66.6*[fluorescence artefact?],50.0,-4.0,61.3,3.7,-14.8
COc1ccc(CN2C(=O)NC(C)(c3ccc(C)cc3)C2=O)cc1F (stereo not given),.,.,.,.,.,-8.2
CSCCC1(C(=O)O)NC(c2ccccc2O)C2C(=O)N(C(C)C)C(=O)C21 (stereo not given),83.7*[fluorescence artefact?],-3.6,-4.4,111.8,-4.1,.
CC(C)COC(=O)/C(C#N)=C/c1c[nH]c2ccccc12,.,.,.,.,.,-6.0
Clc1ccc(Nc2nc3cccnc3s2)cc1,.,.,.,.,.,71.6*
CC(=O)c1cccc(NC(=O)NCc2cccnc2)c1,3.1,-4.2,2.3,129.3,50.2*,99.9*
CC(=O)NC12CC3CC(C1)CC(C(=O)OCC(=O)Nc1ncc(Cl)c(C)c1Cl)(C3)C2,74.1*[fluorescence artefact?],59.6*,7.8,49.0,.,.
CCCCn1c(SCC(=O)NCc2ccco2)nc2c(sc3ccccc32)c1=O,19.4,19.2,0.5,120.5,-0.1,1.1
c1ccc2c(c1)NC1(CCCCCC1)n1c-2nc2ccccc21,-19.3,-3.9,0.6,91.7,-8.3,6.1
Cc1cccc(C)c1OCC(O)CN1CCC(CN2C(=O)c3cccc4cccc(c34)C2=O)CC1 (stereo not given),.,.,.,.,4.0,-2.5
C/C(CC1CC(COCCC(C)C)OC1=O)=N\NC(N)=S (stereo not given),.,.,.,.,-6.6,-5.9
CC(CCc1ccccc1)NC(=O)/C=C/c1ccc(Cl)cc1 (stereo not given),.,.,.,.,.,65.3*
O=C(NCCN1CCCC1)c1ccc(Cn2c(=S)[nH]c3cc4c(cc3c2=O)OCO4)cc1,70.1*[fluorescence artefact?],45.1,11.6,144.6,47.6,.
